Assay [1] in a line: qHTS assay to identify small molecule that activate the aryl hydrocarbon receptor (AhR) signaling pathway - cell viability counter screen (AID 743086). Also: nearly all actives have a fitted effect of over 45% in size. Also: potency is read from the fitted curve at half-maximal effect. The procedure, abridged: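 Cytotoxicity counter screen: CellTiter-Fluor signal (30 min, 37 C) in 4000 HepG2 cells/well carrying the DRE-luciferase reporter, following 24 h compound exposure at 37 C.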
Background: qHTS replaces the single test concentration by a dilution series.

Assay [2] has as its target Peroxisome proliferator-activated receptor gamma (Homo sapiens) (UniProt P37231). Description: qHTS assay to identify small molecule agonists of the peroxisome proliferator-activated receptor gamma (PPARg) signaling pathway (AID 743094; active = well fitted activation curve with a large enough effect in the signal ratio in the repeat runs, not every such curve was filed as active; the % refers to the signal ratio). The procedure, abridged:
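Fluorescence-based beta-lactamase readout in HEK293H PPARg UAS-bla cells after 17 h compound exposure (37C) and 1 h B/G FRET substrate incubation at room temperature.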

The target is the same in assay [3]. Briefly: qHTS assay to identify small molecule antagonists of the peroxisome proliferator-activated receptor gamma (PPARg) signaling pathway (AID 743191; calls by dose curve; also: series mostly up to about 63 µM; nearly all actives have a fitted effect of over 30% in size). The procedure, abridged: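 Beta-lactamase reporter under UAS control in HEK293H PPARg-bla cells; compound treatment 17 h at 37C. Read-out: fluorescence intensity after 1 h room-temperature incubation with LiveBLAzer B/G FRET substrate.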

Assay [4] is described as follows: qHTS assay to identify small molecule antagonists of the peroxisome proliferator-activated receptor gamma (PPARg) signaling pathway - cell viability counter screen (AID 743194). Also: nearly all actives have a fitted effect of over 55% in size. The conditions noted are these: Potency: co-treated with 50 nM rosiglitazone unless noted. The procedure, abridged:
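Viability was measured as CellTiter-Glo luminescence in GeneBLAzer PPARg UAS-bla HEK293H cells. These cells had been exposed 17 h at 37 C to compounds together with rosiglitazone at 50 nM final, with the beta-lactamase readout taken in the same wells.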

A short description of assay [5]: qHTS assay for small molecule agonists of the antioxidant response element (ARE) signaling pathway (AID 743202; active = well fitted activation curve with a large enough effect in the signal ratio in the repeat runs, not every such curve was filed as active; the % refers to the signal ratio; also: potency is read from the fitted curve at half-maximal effect). Put shortly:
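Beta-lactamase reporter activity, read as fluorescence intensity, reflects ARE/Nrf2 pathway induction in HepG2 cells after 16 h compound exposure at 37 C; substrate loading was 2 h at room temperature.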

Assay [6] can be described thus: qHTS assay for small molecule agonists of the antioxidant response element (ARE) signaling pathway - cell viability counter screen (AID 743203; calls by dose curve; also: nearly all actives have a fitted effect of over 55% in size). Put shortly: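 Parallel cytotoxicity read-out for the ARE-bla screen: HepG2 reporter cells, 16 hrs with compounds, then CellTiter-Glo luminescence.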
Assay [7] is described as follows: qHTS assay for small molecule activators of the heat shock response signaling pathway - cell viability counter screen (AID 743209). Also: nearly all actives have a fitted effect of over 50% in size. Put shortly:
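To flag cytotoxic compounds, HSE-bla HeLa cells plated at 1500 cells/well were dosed for 5 h at 37 C, followed by the reporter FRET read and then CellTiter-Glo, with luminescence recorded 30 min after reagent addition.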

The nature of assay [8]: qHTS assay for small molecule activators of the heat shock response signaling pathway (AID 743210; active = well fitted activation curve with a large enough effect in the signal ratio in the repeat runs, with a control signal flat, not every such curve was filed as active; the % refers to the signal ratio;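 also: HeLa cells with beta-lactamase reporter driven by heat shock elements; series mostly up to about 63 µM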). The procedure, abridged: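 Fluorescence from a cleaved B/G FRET substrate (2.5 h, room temp) reports HSE-driven beta-lactamase in HeLa cells treated 5 h at 37 C with DMSO-dissolved compounds.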
The nature of assay [9]: qHTS assay to identify small molecule agonists of the peroxisome proliferator-activated receptor delta (PPARd) signaling pathway - cell viability counter screen (AID 743211). Also: nearly all actives have a fitted effect of over 55% in size. The procedure, abridged:
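In the same wells used for beta-lactamase reporter measurement, cytotoxicity is scored by CellTiter-Glo. HEK293H PPARd-bla cells receive compound for 17 h at 37C following a 5 h settling period.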

Assay [10] deals with Peroxisome proliferator-activated receptor delta (Homo sapiens) (UniProt Q03181). Description: qHTS assay to identify small molecule agonists of the peroxisome proliferator-activated receptor delta (PPARd) signaling pathway (AID 743212; calls by dose curve;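 also: HEK293H cells with PPARd UAS beta-lactamase reporter GeneBLAzer system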). The procedure, abridged: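 Steps: seed PPARd-bla HEK293H cells; incubate 5 h, 37 C, 5% CO2; add compounds in DMSO; incubate, 37 C; add LiveBLAzer B/G FRET substrate; hold 2 h at room temperature; measure fluorescence.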
Sequence of Peroxisome proliferator-activated receptor delta (Homo sapiens) (Q03181 whole entry, looked up): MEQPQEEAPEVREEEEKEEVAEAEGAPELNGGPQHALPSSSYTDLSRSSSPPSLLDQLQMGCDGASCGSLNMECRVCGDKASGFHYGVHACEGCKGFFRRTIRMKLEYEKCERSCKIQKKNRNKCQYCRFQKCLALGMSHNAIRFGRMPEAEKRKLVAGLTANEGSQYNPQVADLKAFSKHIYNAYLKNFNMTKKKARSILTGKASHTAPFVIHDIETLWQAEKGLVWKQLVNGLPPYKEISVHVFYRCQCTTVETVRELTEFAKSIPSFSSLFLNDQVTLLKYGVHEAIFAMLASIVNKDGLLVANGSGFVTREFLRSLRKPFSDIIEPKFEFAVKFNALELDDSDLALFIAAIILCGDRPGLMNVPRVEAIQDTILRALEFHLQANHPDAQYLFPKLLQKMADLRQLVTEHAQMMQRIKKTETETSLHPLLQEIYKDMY

Assay [11] can be described thus: qHTS assay to identify small molecule antagonists of the peroxisome proliferator-activated receptor delta (PPARd) signaling pathway - cell viability counter screen (AID 743213). Also: nearly all actives have a fitted effect of over 50% in size. Also: potency is read from the fitted curve at half-maximal effect. The procedure, abridged: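 PPARd-bla HEK293H cells (3000/well) got compound plus 300 nM L165041 agonist for 17 h at 37 C. Viability in the same wells came from CellTiter-Glo luminescence after 30 min at room temperature.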

Assay [12] addresses Peroxisome proliferator-activated receptor delta (Homo sapiens) (UniProt Q03181). Briefly: qHTS assay to identify small molecule antagonists of the peroxisome proliferator-activated receptor delta (PPARd) signaling pathway (AID 743215; active = well fitted inhibition curve with a large enough effect in the signal ratio in the repeat runs, not every such curve was filed as active; the % refers to the signal ratio;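 also: cells stimulated with agonist L165041 at 300 nM final during compound exposure; series mostly up to about 62 µM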). Put shortly: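 Screen format: qHTS, antagonist mode. HEK293H PPARd-bla cells received compound and 300 nM L165041 (final), 17 h, 37 C. Beta-lactamase detected via FRET substrate fluorescence, 2 h, room temperature.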

The nature of assay [13]: qHTS assay to identify small molecule agonists of the farnesoid-X-receptor (FXR) signaling pathway - cell viability counter screen (AID 743218). Also: nearly all actives have a fitted effect of over 45% in size. Also: potency is read from the fitted curve at half-maximal effect. The procedure, abridged: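 Same-well cytotoxicity check on FXR-UAS-bla HEK 293T cells: 5 h attachment, 16 h compound at 37 C, CellTiter-Glo luminescence read at room temperature after 30 min.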
Assay [14] is described as follows: qHTS assay to identify small molecule antagonists of the farnesoid-X-receptor (FXR) signaling pathway - cell viability counter screen (AID 743221; active = well fitted cell-killing curve with a large enough effect in the repeat runs, not every such curve was filed as active; also: nearly all actives have a fitted effect of over 50% in size). The procedure, abridged:
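Here viability was scored by luminescence after CellTiter-Glo addition to wells already read for beta-lactamase. Prior treatment: compound plus CDCA (50 uM final), 16 h, 37 C, HEK 293T FXR-bla cells.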

Assay [15] is described as follows: qHTS assay to identify small molecule agonists of the vitamin D receptor (VDR) signaling pathway - cell viability counter screen (AID 743224). Also: series mostly up to about 63 µM; nearly all actives have a fitted effect of over 50% in size. The procedure, abridged:
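Counter screen for cytotoxicity: VDR-bla cells at 2,000 cells/well, 16 h compound exposure, then CellTiter-Glo luminescence after the beta-lactamase measurement.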

Assay [16] in a line: qHTS assay to identify small molecule agonists of the NFkB signaling pathway - cell viability counter screen (AID 1159515; calls by dose curve; also: nearly all actives have a fitted effect of over 55% in size; also: potency is read from the fitted curve at half-maximal effect). Put shortly: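 Counter screen run alongside the NFkB-bla agonist assay: ME-180 reporter cells exposed to compounds for 5 hr, then lysed with CellTiter-Glo in the same wells. Luminescence, read after 30 min, reflects viable cells.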
The target in assay [17] is Vitamin D3 receptor (Homo sapiens) (UniProt P11473). Description: qHTS assay to identify small molecule antagonists of the vitamin D receptor (VDR) signaling pathway (AID 743223; active = well fitted inhibition curve with a large enough effect in the signal ratio in the repeat runs, not every such curve was filed as active; the % refers to the signal ratio; also: potency is read from the fitted curve at half-maximal effect). The procedure, abridged:
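Inhibition of agonist-driven VDR signalling is scored in VDR-bla cells: 3 nM final 1alpha,25-dihydroxyvitamin D3 plus compound, 16 h at 37C, then beta-lactamase detection by FRET substrate fluorescence after 2 h.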

Assay [18] deals with Bile acid receptor (Homo sapiens) (UniProt Q96RI1). Description: qHTS assay to identify small molecule antagonists of the farnesoid-X-receptor (FXR) signaling pathway (AID 743217; active = well fitted inhibition curve with a large enough effect in the signal ratio in the repeat runs, not every such curve was filed as active; the % refers to the signal ratio). The procedure, abridged:
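Quantitative HTS, beta-lactamase reporter format: FXR-UAS-bla HEK 293T cells co-treated 16 h at 37 °C with compounds and 50 uM final chenodeoxycholic acid, then read by B/G FRET fluorescence.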

Assay [19] has the same target. Description: qHTS assay to identify small molecule agonists of the farnesoid-X-receptor (FXR) signaling pathway (AID 743220; active = well fitted activation curve with a large enough effect in the signal ratio in the repeat runs, not every such curve was filed as active; the % refers to the signal ratio). Put shortly: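 FXR-UAS-bla HEK 293T cells carrying a UAS-driven beta-lactamase reporter were plated for 5 h at 37C/5% CO2, then exposed to DMSO-dissolved Tox21 10K compounds for 16 h at 37C. A LiveBLAzer B/G FRET substrate was loaded for 2 h at room temperature before fluorescence reading.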

Assay [20] can be described thus: qHTS assay to identify small molecule antagonists of the vitamin D receptor (VDR) signaling pathway - cell viability counter screen (AID 743225). Also: nearly all actives have a fitted effect of over 50% in size. The procedure, abridged:
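Compounds were pinned onto VDR-bla HEK 293T cells together with 1-alpha,25-dihydroxyvitamin D3 at 3 nM final. After 16 h at 37C and 5% CO2 plus the reporter readout, cell viability was measured by CellTiter-Glo luminescence (30 min, room temperature).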

Values joined by “and” are separate entries in the source; they are usually repeats but may differ in a detail not shown here. Equal values may be shown once. Inconclusive results are not listed. Some compounds were tested as several samples or in several runs, with calls that do not always agree. Active and inactive are the calls of the source. Unless noted, calls follow the shape of the dose curve; as a rule, active = well fitted curve in the direction sought with a large enough effect in the repeat runs; inconclusive = weak or mixed curves; inactive = no such curve, though single readings can be large; an effect the other way counts as inactive or inconclusive.

Sequence of Bile acid receptor (Homo sapiens) (Q96RI1 whole entry, looked up): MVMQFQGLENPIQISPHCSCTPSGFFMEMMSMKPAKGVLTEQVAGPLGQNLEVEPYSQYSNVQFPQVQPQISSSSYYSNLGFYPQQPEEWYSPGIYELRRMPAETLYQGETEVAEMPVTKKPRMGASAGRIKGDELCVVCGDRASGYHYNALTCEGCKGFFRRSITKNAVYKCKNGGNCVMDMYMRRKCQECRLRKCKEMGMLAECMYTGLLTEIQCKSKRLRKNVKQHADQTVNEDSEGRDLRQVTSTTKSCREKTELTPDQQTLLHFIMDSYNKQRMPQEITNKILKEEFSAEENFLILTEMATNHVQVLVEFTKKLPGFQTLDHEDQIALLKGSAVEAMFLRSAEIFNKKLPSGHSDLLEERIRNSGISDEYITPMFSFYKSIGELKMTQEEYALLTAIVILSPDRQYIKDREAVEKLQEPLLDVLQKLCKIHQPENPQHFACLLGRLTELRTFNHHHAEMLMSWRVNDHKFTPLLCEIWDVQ
Sequence of Peroxisome proliferator-activated receptor gamma (Homo sapiens) (P37231 whole entry, looked up): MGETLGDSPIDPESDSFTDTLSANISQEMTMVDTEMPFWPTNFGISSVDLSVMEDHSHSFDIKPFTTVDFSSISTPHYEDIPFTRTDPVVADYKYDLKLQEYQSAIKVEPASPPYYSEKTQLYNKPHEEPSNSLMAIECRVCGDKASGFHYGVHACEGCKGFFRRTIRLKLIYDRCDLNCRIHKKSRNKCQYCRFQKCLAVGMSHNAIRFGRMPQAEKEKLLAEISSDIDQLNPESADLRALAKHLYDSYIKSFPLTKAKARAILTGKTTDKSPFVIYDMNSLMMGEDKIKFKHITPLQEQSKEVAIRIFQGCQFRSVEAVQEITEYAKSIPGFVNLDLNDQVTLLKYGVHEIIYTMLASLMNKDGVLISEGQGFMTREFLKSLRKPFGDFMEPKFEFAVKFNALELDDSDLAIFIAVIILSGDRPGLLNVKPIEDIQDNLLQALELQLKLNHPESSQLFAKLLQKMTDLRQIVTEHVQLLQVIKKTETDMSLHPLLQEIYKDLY
Sequence of Vitamin D3 receptor (Homo sapiens) (P11473 whole entry, looked up): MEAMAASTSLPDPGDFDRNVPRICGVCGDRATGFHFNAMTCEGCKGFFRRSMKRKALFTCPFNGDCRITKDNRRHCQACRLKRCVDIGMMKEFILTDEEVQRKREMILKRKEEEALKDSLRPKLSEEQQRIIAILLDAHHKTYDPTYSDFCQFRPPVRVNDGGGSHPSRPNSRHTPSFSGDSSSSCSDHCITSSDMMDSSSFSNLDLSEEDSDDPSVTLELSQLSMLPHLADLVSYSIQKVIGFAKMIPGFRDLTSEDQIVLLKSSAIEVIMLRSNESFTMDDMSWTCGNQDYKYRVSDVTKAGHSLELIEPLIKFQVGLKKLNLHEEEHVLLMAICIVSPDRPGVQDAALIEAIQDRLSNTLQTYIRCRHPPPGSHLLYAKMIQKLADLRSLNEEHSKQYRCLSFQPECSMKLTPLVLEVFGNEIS

In the case of `O=C(O)C(Cl)Cl`, the Potency result in assay [1], in [3], in assay [4], in assay [5], in assay [6] and in assay [7] was “inactive” throughout. Besides, the Potency entry in assay [9], in [11], in assay [13], in assay [14], in assay [15] and in assay [16] was “inactive” each time. The molecule was classed as inactive in assay [2], in assay [8], in assay [10] and in [12].
As to `CCCCCCCCCCCCCCCCn1cc[n+](C)c1`, the Potency is 62.4 µM (active) and inactive and 30.7 µM (active) in assay [1]; “inactive and 44 µM (active) and 21.9 µM (active)” in assay [13]; 15.5 µM (active) in [17]; 44.6 µM (active) and inactive and 24.6 µM (active) in [16]. Also, the result in assay [2], in [8], in assay [10] and in assay [12] was inactive. Also, the Potency result in assay [3] was “inactive”.
For `CC[n+]1ccccc1`, the Potency result in [1], in assay [3], in assay [4], in assay [6], in assay [9] and in assay [11] was “inactive” throughout. Further, the Potency result in assay [13], in assay [14], in assay [15] and in assay [16] was “inactive” throughout. Moreover, the result in [2] was inactive. In addition, the Potency result in assay [5] was “inactive and 2.71 µM (active)”.
As for `CNC`, the Potency result in assay [1], in [3], in assay [4], in [5], in assay [6] and in [7] was “inactive” in each case. Also, the Potency result in assay [9], in assay [11], in [13], in assay [14], in assay [17] and in assay [15] was “inactive” each time. The Potency entry in assay [16] was “inactive”. For the same molecule, the result in assay [2], in assay [8], in assay [10] and in assay [12] was inactive.
Take `CCC(=O)C(CC(C)N(C)C)(c1ccccc1)c1ccccc1` (stereo not drawn): the Potency entry in [1], in assay [3], in assay [4], in assay [6], in assay [7] and in [18] was “inactive” throughout. In addition, the Potency result in [13] and in assay [14] was “inactive” throughout. Further, the molecule was classed as inactive in assay [2], in assay [8], in assay [12] and in assay [19]. In addition, the Potency entry in assay [11] is “inactive and 37.4 µM (active)”; in assay [16], 43.8 µM (active) and inactive.
Consider `CN(C)[C@@H]1C(=O)C(C(N)=O)=C(O)[C@@]2(O)C(=O)C3=C(O)c4c(O)cccc4[C@@](C)(O)[C@H]3[C@H](O)[C@@H]12`, for which the Potency result in assay [1], in assay [3], in assay [4], in [5], in assay [6] and in assay [7] was “inactive” in each case. The Potency result in assay [9], in assay [11], in assay [13], in assay [14], in assay [15] and in assay [20] was “inactive” in each case. In assay [16], the Potency entry was “inactive”. Besides, the molecule was called inactive in assay [2].
For the molecule `Cc1cc(Cl)ccc1N`, the Potency entry in assay [1], in [3], in assay [4], in [5], in assay [6] and in assay [9] was “inactive” throughout. Besides, the Potency entry in assay [11], in assay [13], in [14], in [15], in [20] and in assay [16] was “inactive” each time. Moreover, the result in assay [2], in assay [8], in [10] and in [12] was inactive.
In the case of `COP(=O)(OC)OC=C(Cl)Cl`, the Potency entry in [1], in [4], in [5], in assay [6], in [7] and in assay [9] was “inactive” throughout. In addition, the Potency entry in [11], in assay [13], in assay [14], in assay [15], in assay [20] and in assay [16] was “inactive” throughout. In addition, the outcome in [2], in assay [10] and in assay [12] was inactive.

These data come from PubChem BioAssay (Tox21).
